Among the data in the supplement of paper PMC13380429 are SARS-CoV-2 infection rate values, retold here.

Counter-ions that a name gives are not always drawn. Values without a mark were called inactive.

The assay deals with Vero E6 infected with SARS-CoV-2. Description: SARS-CoV-2 infection rate relative to infected DMSO; higher = more infection, active = 60 or less. To be noted: 24 h.
Consider `CCC(=O)NC1CCc2cccc(OC)c2C1` (stereo not given) (10 µM), for which the SARS-CoV-2 infection rate is 93.5%.

Turning to `Cc1cc(C)c2c(N)c(C(=O)NCc3ccc(Cl)cc3)sc2n1` (10 µM), the SARS-CoV-2 infection rate was 99%. For `CC(O)(CS(=O)(=O)c1ccc(F)cc1)C(=O)Nc1ccc(C#N)c(C(F)(F)F)c1` (stereo not given) [bicalutamide] (10 µM) the value was 114%; for `CC(C)(C)NCC(O)c1ccccc1Cl` (stereo not given) [tulobuterol] (10 µM), 115%; for `CN[C@@H]1[C@H](O[C@H]2[C@H](O[C@H]3[C@H](O)[C@@H](O)[C@H](N=C(N)N)[C@@H](O)[C@@H]3N=C(N)N)O[C@@H](C)[C@]2(O)C=O)O[C@@H](CO)[C@H](O)[C@H]1O` [STREPTOMYCIN SULFATE [5mM; 10% aq DMSO + 5mM ethanolamine]] (10 µM), 104%. The figure for `COC(=O)Nc1nc2cc([S+]([O-])c3ccccc3)ccc2[nH]1` (stereo not given) [oxfendazole] (10 µM) is 101%; for `CN(C)c1ccc(/C=C2\CCCN=C2c2cccnc2)cc1` [DMAB-anabaseine] (10 µM) it is 96.5%.

With `C[C@@H](C(=O)O)c1ccc(-c2ccccc2)c(F)c1` (racemic) [flurbiprofen-(+/-)] (10 µM), the SARS-CoV-2 infection rate is 107%.

Regarding `C#Cc1cccc(Nc2ncnc3cc(OC)c(OCCCCCCC(=O)NO)cc23)c1` (0.833333 µM), the SARS-CoV-2 infection rate is 122%. Regarding `CC(=O)N[C@H]1[C@H]([C@H](O)[C@H](O)CO)OC(O)(C(=O)O)C[C@@H]1O` (mixture of isomers) [aceneuramic-acid] (10 µM), the SARS-CoV-2 infection rate is 104%. For `CC(C)c1cc(C(=O)N2Cc3ccc(CN4CCN(C)CC4)cc3C2)c(O)cc1O` (10 µM) the value was 118%. As to `Cc1c(C)c2c(c(C)c1O)CC[C@@](C)(CCC[C@H](C)CCC[C@H](C)CCCC(C)C)O2` [vitamin-E] (10 µM), the SARS-CoV-2 infection rate was 117%. With `Oc1ccc2c3c1O[C@H]1c4[nH]c5ccccc5c4C[C@@]4(O)[C@@H](C2)N(CC2CC2)CC[C@]314` [naltrindole] (10 µM), the SARS-CoV-2 infection rate is 106%.

`CCOC(=S)SSC(=S)OCC` [dixanthogen] (10 µM): the SARS-CoV-2 infection rate is 106%. For `Cn1cc(-c2ccc3nnc(C(F)(F)c4ccc5ncccc5c4)n3n2)cn1` (10 µM) the value was 95.5%; for `O=C1NC(=O)C(=Cc2ccc(-c3ccc(F)cc3)o2)S1` (stereo in doubt) (10 µM), 112%; for `CC/C(=C(\c1ccc(O)cc1)c1ccc(OCCN(C)C)cc1)c1ccccc1` [afimoxifene] (10 µM), 27.5% (active). The figure for `Cc1sc2c(c1C)C(c1ccc(Cl)cc1)=N[C@@H](CC(N)=O)c1nnc(C)n1-2` (0.833333 µM) is 104%. The figure for `Nc1c(-c2cccc(C(F)(F)F)c2)nsc1C(=O)O` [amflutizole] (10 µM) is 108%; for `NCCNC(=O)c1ccc(Cl)cn1` [lazabemide] (10 µM) it is 106%; for `CCN(c1ccccc1)c1cc(=NC)n(C)c(C)n1` (10 µM) it is 94%. On to `CCCCc1ccc(O)cc1O` [rucinol] (10 µM), for which the SARS-CoV-2 infection rate is 99%. The figure for `CC(=O)Oc1cc(C(F)(F)F)ccc1C(=O)O` [triflusal] (10 µM) is 102%; for `COc1ccc(-c2nc(-c3ccc(-c4cccc(Cl)c4)o3)[nH]c2-c2ccc(OC)cc2)cc1` [neurodazine] (10 µM) it is 70%; for `CC/C(=C(/c1ccc(OCCN(C)C)cc1)c1cccc(O)c1)c1ccccc1` [droloxifene] (10 µM) it is 24% (active). For `Nc1cc(-c2ccncc2)c[nH]c1=O` [amrinone] (10 µM) the value was 112%. For `CC(C)CN(C[C@@H](O)[C@H](Cc1ccccc1)NC(=O)O[C@H]1CCOC1)S(=O)(=O)c1ccc(N)cc1` [amprenavir] (10 µM) the value was 110%; for `Cc1ccc(Cl)c(OC[C@H](O)CNC(C)C)c1` [1-(2-chloro-5-methylphenoxy)-3-(isopropylamino)-2-propanol] (10 µM), 95.5%. As for `COc1cccc2c1C(=O)c1c(O)c3c(c(O)c1C2=O)C[C@@](O)(C(=O)CO)C[C@@H]3O[C@H]1C[C@H](N2CCO[C@H](OC)C2)[C@H](O)[C@H](C)O1` [nemorubicin] (0.833333 µM), the SARS-CoV-2 infection rate was 108%.

With `NC(=O)CN1CC(O)CC1=O` (stereo not given) [oxiracetam] (10 µM), the SARS-CoV-2 infection rate was 107%. For `NCC(CC(=O)O)c1ccc(Cl)cc1` (stereo not given) [baclofen] (10 µM) the value was 109%. For `O=C(Nc1ccc(CN2CCOCC2)cc1)c1ccc(-c2cccc(Cl)c2)o1` (10 µM) the value was 110%. As to `Nc1ncnc2c1ncn2[C@@H]1O[C@H](COP(=O)(O)OP(=O)(O)OP(=O)(O)O)[C@@H](O)[C@H]1O` (10 µM), the SARS-CoV-2 infection rate is 99.5%.

For `O=S(=O)(c1ccccc1)c1cnc2c(N3CCNCC3)cccc2c1` (10 µM), the SARS-CoV-2 infection rate is 106%. As to `C[C@H](CCC(=O)O)[C@H]1CC[C@H]2[C@@H]3CC[C@@H]4C[C@H](O)CC[C@]4(C)[C@H]3CC[C@]12C` [lithocholic-acid] (10 µM), the SARS-CoV-2 infection rate was 110%.

For `Cc1c(C(=O)NC2CCCCC2)sc2nc3ccc(N)cc3n12` (10 µM), the SARS-CoV-2 infection rate is 105%. `O=C(Nc1ccncc1)c1cc([N+](=O)[O-])ccc1Cl` (10 µM): the SARS-CoV-2 infection rate is 87%.

For the molecule `O=C(O)CC1CC(c2ccccc2)=NO1` (stereo not given) (10 µM), the SARS-CoV-2 infection rate is 116%. For `CCOC(=O)n1ccn(C)c1=S` [carbimazole] (10 µM) the value was 99%; for `CCN(CC)Cc1cc(Nc2ccnc3cc(Cl)ccc23)ccc1O` [amodiaquine] (10 µM), 17.5% (active).
